Screening data as filed in PubChem BioAssay.
VP16 counter: VP16 counterscreen qHTS for inhibitors of ROR gamma transcriptional activity. actives 3.5% (n = 310,000). Drosophila S2 Gal4-VP16 UAS-luciferase, luminescence, 20 h. Potency, µM (highest dose often 53.6 µM), actives largely listed as inhibitors;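 note: Gal4-VP16 expression switched on by copper sulfate through the metallothionein promoter; nearly all actives have a fitted effect of over 50% in size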
B2AR arrestin: qHTS assay of beta-arrestin-biased ligands of beta2-adrenergic receptor; Beta-2 adrenergic receptor (Homo sapiens), P07550; Potency, µM (highest dose often 46.1 µM), actives largely listed as activators; beta-arrestin recruitment to beta2AR, cell-based reporter; actives 0.02% (n = 330,000); AID 492947, 2010; note: nearly all actives have a fitted effect of over 65% in size
Target sequence (P07550 whole entry, looked up): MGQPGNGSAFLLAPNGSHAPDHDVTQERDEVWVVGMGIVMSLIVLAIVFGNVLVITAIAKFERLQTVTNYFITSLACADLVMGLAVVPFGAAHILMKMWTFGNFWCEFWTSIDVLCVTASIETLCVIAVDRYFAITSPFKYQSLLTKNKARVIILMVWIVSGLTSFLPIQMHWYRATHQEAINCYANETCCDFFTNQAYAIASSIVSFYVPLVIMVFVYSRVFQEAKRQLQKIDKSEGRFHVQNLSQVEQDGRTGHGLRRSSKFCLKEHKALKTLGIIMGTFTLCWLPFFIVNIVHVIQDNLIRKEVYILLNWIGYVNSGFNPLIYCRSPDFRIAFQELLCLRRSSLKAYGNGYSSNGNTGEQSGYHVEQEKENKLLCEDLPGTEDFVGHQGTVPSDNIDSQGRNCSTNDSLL
RORg inh: qHTS for inhibitors of ROR gamma transcriptional activity | Nuclear receptor ROR-gamma (Mus musculus), P51450 | actives 5.4% (n = 310,000) | AID 2551, 2010 | Potency, µM (top dose mostly 53.6 µM), hits mostly inhibitors | Drosophila S2 Gal4-RORgamma UAS-luciferase reporter, 20 h; note: nearly all actives have a fitted effect of over 60% in size
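Stable Schneider cell line, Gal4 DNA-binding domain fused to ROR gamma, UAS-luciferase. Cmpd 1 hr RT → CuSO4 700 uM final → 20 hr RT → luciferase reagent 10 min → luminescence.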
NPSR antag: qHTS Assay for Antagonists of the Neuropeptide S Receptor: cAMP Signal Transduction. Q6W5P4. Potency, µM (titrated, usually from 38.3 µM), hits mostly inhibitors. actives 1% (n = 220,000). CHO-NPSR cells, cAMP TR-FRET, antagonist mode. AID 1461, 2008; note: nearly all actives have a fitted effect of over 50% in size
Each line names hits and unclear results; the compound was inactive in the other large screens. Shown are actives, neighbours in structure and some others; about 5.7% of the full set was active somewhere. Calls come from the whole dose curve; as a rule, active = well fitted curve in the direction sought with a large enough effect; inconclusive = small, poorly fitted or top-dose-only effect, or another doubt; inactive = no such curve, though single readings can be large; an effect the other way counts as inactive or inconclusive.

O=S(=O)(Nc1ccc(-n2cccc2)cc1)c1ccc(Cl)c(Cl)c1	none
Cc1cccc(C)c1OCCNC(=O)OCc1ccccc1	none
Cc1sc2ncnc(N(C)CCc3ccccn3)c2c1C	none
O=C(COc1ccc(Cl)cc1)NNC(=O)c1ccccn1	VP16 counter inconclusive, RORg inh 10µM
COC(=O)c1sc(NC(=S)NNC(=O)c2c(Br)c(C)nn2C)c(C(=O)OC)c1C	VP16 counter inconclusive, RORg inh 6.31µM (no result: NPSR antag)
Cc1cc(C)nc(/N=C(\N)Nc2ccccc2-c2ccccc2)n1	VP16 counter 13µM, RORg inh inconclusive
N#CC1=C(C2CC2)CC(c2ccccc2)C(C#N)=C1N (centres undefined)	none
C/C(=N\NC(=O)c1ccoc1C)c1cccc2ccccc12	RORg inh 12.6µM (no result: NPSR antag)
CN1CCN(c2nc(-c3ccccc3O)nc3ccccc23)CC1	RORg inh 8.9µM (no result: NPSR antag)
CCOc1ccc2nc(N3C(=O)/C(=C/c4ccc(Cl)cc4)NC3=S)sc2c1	VP16 counter 1.6µM, RORg inh 1.1µM
O=C(CCCSc1nc2ccccc2[nH]1)NCc1ccccc1	none
Cc1cc(C)c2nc(NNC(=O)c3cc(=O)c4ccccc4o3)sc2c1	VP16 counter inconclusive, RORg inh 5µM
Nc1ccc(S(=O)(=O)c2ccccc2)nc1	none (no result: NPSR antag)
CC(=O)Oc1ccc(/C=C2/CCc3ccccc3C2=O)cc1	VP16 counter 10µM, RORg inh 8.91µM
CCCCc1ccc(-c2ccc(Br)cc2)nc1	none
CC1CCN(S(=O)(=O)c2ccc(C(=O)Nc3sccc3C(N)=O)cc2)CC1	VP16 counter inconclusive, NPSR antag 6.3µM
COc1ccc(C2C(C(=O)c3ccco3)=C(O)C(=O)N2Cc2cccnc2)cc1OC (centres undefined)	none
O=C(O)CCCC/C=C\C[C@@H](O)/C=C/C=C/C=C\[C@@H](O)CCCC(=O)O	none (no result: B2AR arrestin, NPSR antag)
COc1cccc(=O)c2c(C)n(-c3cc(C)cc(C)c3)c(C)c12	NPSR antag inconclusive
COc1cccc(C2=Nn3c(nnc3-c3ccccc3C)SC2)c1	VP16 counter 15.8µM, RORg inh inconclusive (no result: B2AR arrestin, NPSR antag)
CCN1CCN(c2c(Cl)cccc2NC(=O)c2ccc3c(c2)OCCO3)CC1	none
C/C(=N\NC(N)=S)c1ccc2c(c1)OCCO2	VP16 counter inconclusive, RORg inh 5µM
O=C(NC(=S)NCc1cccnc1)c1ccc([N+](=O)[O-])cc1	VP16 counter inconclusive, RORg inh 8.91µM
CCOCCOCC	none (no result: B2AR arrestin, NPSR antag)
O=C(Nc1ccc(NC(=O)C2CC2)cc1)c1ccco1	none (no result: NPSR antag)
CO/N=C(/C(=O)N[C@@H]1C(=O)N2C(C(=O)O)=CCS[C@H]12)c1csc(N)n1	none (no result: B2AR arrestin, NPSR antag)
Cc1nc(-c2ccccc2)sc1C(=O)O	none
COc1cc(CCCN2C(=O)C(=O)NC[C@@H]2CC2CCCCC2)cc(OC)c1OC	none (no result: VP16 counter, RORg inh, NPSR antag)
Clc1ccc(CCNc2nc3ccccc3s2)cc1	RORg inh 11.2µM
CC(C)OC(=O)c1c(N)n(CCCN2CCOCC2)c2nc3ccccc3nc12	none
CCOc1cccc(-c2cc(C(=O)N/N=C/c3ccc(OC)c(CN4CCOCC4)c3)c3ccccc3n2)c1	VP16 counter inconclusive, RORg inh 16µM
S=C(NC1CC1)NC1CCCc2ccccc21 (centres undefined)	VP16 counter inconclusive, RORg inh 2.2µM
COc1ccc(/C=N/Nc2ccc(C(=O)O)cc2)cc1Br	RORg inh 39.8µM
CCOC(=O)C1=NN(C(=O)Cc2ccccc2)C(O)(c2ccc(Cl)cc2)C1 (centres undefined)	VP16 counter 10µM, RORg inh 5.62µM
Cc1ccc(OCCn2cc(/C=N/NC(=O)c3ccncc3)c3ccccc32)cc1	VP16 counter 11µM, RORg inh 5µM
O=C1/C(=C/Nc2ccc3c(c2)OCO3)CCc2ccccc21	VP16 counter 11.2µM
COc1ccccc1/C=C/C(=O)OCC(=O)NC(=O)NC1CCCC1	none (no result: VP16 counter, RORg inh, NPSR antag)
C[C@@H]1CN(C(=O)c2ccc(OC3CCN(S(=O)(=O)N(C)C)CC3)cc2)C[C@H](C)O1	none (no result: NPSR antag)
CCCCOc1ncnc2c1[nH]c1ccc(C)cc12	VP16 counter 10µM
COc1ccccc1CNC(=O)c1nnc(Cc2ccc(Cl)cc2)o1	none
C#CCCCO/N=C1/C[C@@H](O)[C@@H](O)[C@@H]2[C@@H]3C(=O)N(CCC(=O)OCC)C(=O)[C@H]3CC[C@H]12	none (no result: B2AR arrestin, NPSR antag)
